BAZ2B block: qHTS Assay for Inhibitors of BAZ2B. Potency, µM (highest dose often 114 µM), actives largely listed as inhibitors. AlphaScreen BAZ2B-H3K14Ac peptide displacement. Bromodomain adjacent to zinc finger domain protein 2B (Homo sapiens), Q9UIF8. actives 4.4% (n = 360,000). AID 504333, 2011; also: nearly all actives have a fitted effect of over 60% in size
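AlphaScreen luminescence quantifies BAZ2B engagement of H3K14Ac peptide; the protein and biotinylated peptide are both at 50 nM final, buffer PBS pH 7.4 with 0.01% Tween-20, all steps at room temperature.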
G9a block: qHTS Assay for Inhibitors of Histone Lysine Methyltransferase G9a; Histone-lysine N-methyltransferase EHMT2 (Homo sapiens), Q96KQ7; G9a H3K9 monomethylation, AlphaScreen, 2 h; Potency, µM (top dose mostly 102 µM), usual class: inhibitors; actives 8.8% (n = 350,000); also: nearly all actives have a fitted effect of over 75% in size
Target sequence (Q96KQ7 913-1193 limits assumed): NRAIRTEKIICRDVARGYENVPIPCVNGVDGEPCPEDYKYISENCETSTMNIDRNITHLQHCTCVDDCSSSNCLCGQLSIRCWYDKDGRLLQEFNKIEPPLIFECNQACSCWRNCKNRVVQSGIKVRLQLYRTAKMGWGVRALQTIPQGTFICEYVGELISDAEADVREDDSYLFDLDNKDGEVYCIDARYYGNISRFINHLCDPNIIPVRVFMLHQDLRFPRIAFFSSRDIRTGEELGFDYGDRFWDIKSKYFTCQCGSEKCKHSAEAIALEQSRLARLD
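G9a (20 nM) preincubated 15 min RT with compounds, then 500 nM biotinylated H3K9 peptide and 20 uM SAM added; 2 h RT reaction. Monomethyl-H3K9 product detected by AlphaScreen with anti-H3K9me1 antibody, streptavidin donor and anti-rabbit IgG acceptor beads.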
Six1-Eya2 blk: qHTS Assay for Inhibitors of the Six1/Eya2 Interaction; AlphaScreen GST-Six1/His-Eya2 binding, biochemical; stronger effect = lower value; activity change, % (no concentration beside the values); actives 0.56% (n = 360,000); AID 651725, 2012; in the data active = activity change below about -65%; inconclusive = mostly about -30% to -63%
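AlphaScreen with GST-Six1 and His-Eya2 (5X mix: 250 nM and 500 nM), glutathione donor and nickel acceptor beads; buffer 50 mM Tris pH 8.0, 300 mM NaCl, 1 mM TCEP; 1 h at 37 C in the dark.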
CtBP-E1A inh: qHTS Assay for Inhibitors of the CtBP/E1A Interaction. actives 0.49% (n = 340,000). AlphaScreen GST-E1A/His-CtBP binding, 1536-well; stronger effect = lower value. CtBP / adenovirus E1A interaction (AlphaScreen). activity change, % (test concentration not listed). AID 651724, 2012; in the data active = activity change below about -65%; inconclusive = mostly about -30% to -63%
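Protein mix (5X: 125 nM each GST-E1A, His-CtBP) was incubated with pinned compound 2 h at 37 deg C in dark, in 50 mM Tris pH 8.0 buffer with 300 mM NaCl. Glutathione donor and nickel acceptor beads followed; AlphaScreen signal read after 1 h.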
JMJD2A Tudor inh: qHTS Assay for Inhibitors of JMJD2A-Tudor Domain | actives 4.4% (n = 390,000) | Potency, µM (top dose mostly 114 µM), hits mostly inhibitors | Lysine-specific demethylase 4A (Homo sapiens), O75164 | AlphaScreen JMJD2A-Tudor / H3K4me3 peptide binding; also: nearly all actives have a fitted effect of over 50% in size
HP1b binding inh: HTS for Inhibitors of HP1-beta Chromodomain Interactions with Methylated Histone Tails | Chromobox protein homolog 1 (Homo sapiens), P83916 | actives 0.56% (n = 390,000) | Potency, µM (highest dose often 114 µM), actives largely listed as inhibitors | AlphaScreen HP1-beta / biotin-H3K9me3 peptide binding; also: nearly all actives have a fitted effect of over 70% in size
Target sequence (P83916 whole entry, looked up): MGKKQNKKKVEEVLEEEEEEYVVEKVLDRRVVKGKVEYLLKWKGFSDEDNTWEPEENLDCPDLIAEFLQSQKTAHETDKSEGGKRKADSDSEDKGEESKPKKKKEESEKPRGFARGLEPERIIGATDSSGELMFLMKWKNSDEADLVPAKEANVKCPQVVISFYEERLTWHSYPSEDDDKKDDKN
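Compound inhibition of the preformed complex between 50 nM HP1-beta and 50 nM biotinylated H3K9me3 peptide was read by AlphaScreen. Buffer was PBS pH 7.4 with 0.01% Tween-20. Incubations ran 30 min at room temperature, with 10 ug/mL donor/acceptor beads.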
Numbers stand for hits; n = inactive; u = inconclusive; x = not tested or not shown; [ ] = another dose, or the depositor's remark. Only some compounds are listed: those with a hit (about 10% of all), similar ones and a draw of the others. Unless noted, calls follow the shape of the dose curve; as a rule, active = well fitted inhibition curve with a large enough effect; inconclusive = small, poorly fitted or top-dose-only effect; inactive = no such curve, though single readings can be large or run the other way.

SMILES	BAZ2B block	G9a block	Six1-Eya2 blk	CtBP-E1A inh	JMJD2A Tudor inh	HP1b binding inh
COc1ccc(-n2c(CCC(=O)O)ccc2-c2ccc(F)cc2)c(OC)c1	n	39.8µM	n	n	u	n
O=[N+]([O-])c1ccc(-c2nn(-c3ccccc3)cc2/C=N/n2c(-c3ccncc3)n[nH]c2=S)cc1	n	u	n	n	n	n
O=C1c2ccccc2C(=O)C1c1ccnc2ccccc12	n	n	n	n	79µM	n
Cc1ccc(C)c(N2N=C(C(=O)Nc3cccc(S(=O)(=O)N4CCCCC4)c3)CCC2=O)c1	n	n[2.33 µM]	n	n	n	n
Cc1cccc(C)c1NC(=O)/C(=C/c1ccco1)c1ccccc1	n	32µM	n	n	n	n
CNC(=O)c1ccc(-n2cccn2)nc1	u	n	n	n	n	n
COc1ccc(-c2noc(CSc3nnc(Cc4ccccc4)n3-c3cccc(C)c3)n2)cc1	n	n	x	x	n	n
CCOc1cc(CN2CCN(C(=O)c3ccco3)CC2)ccc1OC	50µM	n[12.7 µM]	n	n	5.6µM	u
CC1=C(\C=C/C(C)=C/C=C\C(C)=C\C(=O)O)C(C)(C)CCC1	x	10µM	x	x	x	x
Cc1ccc(CNC(=O)c2nccnc2C(=O)O)cc1	n	50µM	n	n	u	n
O=C(CCCN1C(=O)/C(=C/c2cccs2)SC1=S)NNC(=O)c1ccccc1O	56µM	n	n	n	n	n
COC(=O)c1ccc2[nH]c([C@H](C)O)c([C@H](C)O)c2c1	n	44.7µM	n	n	n	n
Cc1cnc(=O)[nH]c1SCc1ccc([N+](=O)[O-])cc1	u	63µM	n	x	n	n
CCOc1ccccc1Nc1ccc2cc(S(=O)(=O)N3CCCCC3)ccc2n1	n	u	x	x	n	n
CC(C)Oc1ccc(-c2nc3c(C#N)c[nH]n3c2NC2CCCCC2)cc1	n	u	x	x	n	n
O=Cc1nc(Nc2cc(F)cc(F)c2)nc(NC2CCCC2)n1	x	x	x	x	n	x
O=[N+]([O-])c1c(NCCO)cc(N2CCC3(CC2)OCCO3)c2nonc12	n	n	n	n	n	n
COc1ccc(-c2cc(C(=O)NCCN3CCOCC3)no2)cc1OC	n	n	n	n	n	n
CC(=O)Oc1cc(C(=O)OCC(=O)NC23CC4CC(CC(C4)C2)C3)cc(OC(C)=O)c1OC(C)=O	x	x	n	n	3.5µM	u
N#Cc1nc(-c2ccccc2F)oc1N1CCCC1	n	u	n	n	n	u
O=C(NCc1cccnc1)NC1(C(F)(F)F)Oc2ccc(Cl)cc2O1 (centres undefined)	n	32µM	n	n	n	n
CCOC(=O)c1c(C)n(-c2ccc(OC)cc2)c2ccc(O)c(CN(C)C)c12	n	u	n	n	n[11.4 µM]	n
CCCCOCCCNC(=O)C[C@@H]1C[C@@]2(C(=O)OC)CC(C)(C)CC=C2N(Cc2ccccc2)C1=O	x	x	n	n	x	x
CCN(CC)S(=O)(=O)c1cccc(C(=O)NC2=NCCS2)c1	n	50µM	n	n	n	n
O=C(CN(CCc1ccccc1)C(=O)c1csnn1)NCc1ccc(F)cc1	n	n	n	n	n	n
Cc1cccc(CNc2cc(-c3c(C)noc3C)ncn2)c1	x	n[0.501 µM]	x	x	x	x
O=c1c2ccccc2nc(-c2cccs2)n1-c1cccc2ccccc12	n	u	n	n	n	n

High-throughput results: PubChem BioAssay, National Center for Advancing Translational Sciences (NCATS)
